Only some compounds are listed: those with a hit (about 3.1% of all), similar ones and a draw of the others.
Autofluor counter: compound fluorescence in toxin protease inhibitor counterscreen; compound autofluorescence counterscreen, microsphere flow cytometry; active compounds read high; AID 624483; fluorescence intensity (no concentration beside the values); actives 3.1% (n = 360,000); in the data active = fluorescence intensity above about 16000; inconclusive = no clear call, values can overlap the other calls
SSB-PriA inh: inhibitors of Klebsiella pneumoniae PriA binding to SSB C-terminal tail, primary screen, biochemical, AlphaScreen. inhibition, % at 33 µM. actives 0.6% (n = 430,000). AID 1272365, 2023. AlphaScreen SSBct-PriA binding, biotinylated peptide; in the data active = inhibition mostly above about 37%, no sharp cut-off; inactive = mostly below about 20%;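 also: plate controls were negative control peptide for no effect and reference peptide for full effect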
BoNT F protease: BoNT/F light chain protease inhibitors, primary screen, biochemical, flow cytometry, MLPCN library; Botulinum neurotoxin type F light chain protease (Clostridium botulinum); Multiplex microsphere protease cleavage assay; inhibition, % at 10 µM; actives 0.22% (n = 360,000); AID 588497, 2011; in the data active = inhibition above about 35%, passing the limit was not always enough; inconclusive = no clear call, values can overlap the other calls; also: plate controls were buffer without enzyme for full effect and enzyme alone for no effect
BoNT A protease: BoNT/A light chain protease inhibitors, primary screen, biochemical, flow cytometry, MLPCN library; actives 0.17% (n = 360,000); Botulinum neurotoxin type A light chain protease (Clostridium botulinum A str. ATCC 3502); AID 588499, 2011; inhibition, % at 10 µM; multiplex microsphere protease substrate cleavage; also: plate controls were buffer without enzyme for full effect and enzyme alone for no effect
Anthrax LF inh2: Bacillus anthracis LF protease inhibitors, primary screen, biochemical, multiplex microsphere, MLPCN library; Lethal factor (Bacillus anthracis), P15917; multiplex microsphere protease cleavage assay; inhibition, % at 10 µM; actives 0.12% (n = 360,000); also: plate controls were buffer without enzyme for full effect and enzyme alone for no effect
* marks the source's active call; other numbers are inactive results; ! = a repeat was not active. Rule as the data show it, unless noted: active = inhibition above about 30%; inconclusive = no clear call, values can overlap the other calls; inactive = below that.

What do the screens show for `O=C(CSc1ccc(-c2ccccn2)nn1)Nc1ccccc1C(F)(F)F`?
SSB-PriA inh: 69.0*

Results for Cc1cc(NC(=O)c2c(F)cccc2Cl)n(-c2nc3ccccc3[nH]2)n1 ?
Autofluor counter: 2956; SSB-PriA inh: -8.3; BoNT F protease: -4.1; BoNT A protease: -0.4; Anthrax LF inh2: -0.1

What do the screens show for `Cc1c(C(O)=C2C(=O)C(=O)N(CCN(C)C)C2c2cccs2)cnn1-c1ccccc1` (stereo not given)?
SSB-PriA inh: -6.3

Results for CC(=O)Nc1sc2c(c1CN1CCN(c3ccccn3)CC1)CCCC2 ?
Autofluor counter: 22350*; SSB-PriA inh: 8.1; BoNT F protease: 1.5; BoNT A protease: 2.0; Anthrax LF inh2: -1.8

Results for O=C(CSc1ccc(-c2ccccn2)nn1)NCc1ccco1 ?
SSB-PriA inh: 71.0*

How did c1ccc(Nc2nc(-c3ccccn3)cs2)cc1 do in these assays?
Autofluor counter: 3918; SSB-PriA inh: 36.5; BoNT F protease: -7.0; BoNT A protease: -0.8; Anthrax LF inh2: -5.8

What do the screens show for `COc1cc(Cl)c(C)cc1NC(=O)COc1cc(C)nc(N2CCCC2)n1`?
SSB-PriA inh: -8.0

What do the screens show for `Cc1c(NC(=O)c2ccccc2F)c(=O)n(-c2ccccc2)n1C`?
Autofluor counter: 16314*; SSB-PriA inh: -5.2; BoNT F protease: 0.2; BoNT A protease: inconclusive; Anthrax LF inh2: 2.4

What do the screens show for `CCCc1ccc(C(=O)N2CCN(c3ccccc3OCC)CC2)cc1`?
Autofluor counter: 25022*; SSB-PriA inh: -2.2; BoNT F protease: -8.5; BoNT A protease: -2.7; Anthrax LF inh2: -0.5

Results for CC(C)CC(=O)c1c[nH]c(C(=O)NCCCn2ccnc2)c1 ?
Autofluor counter: 19657*; SSB-PriA inh: -13.7; BoNT F protease: 1.7; BoNT A protease: 1.4; Anthrax LF inh2: -2.3

How did COc1ccc(S(=O)(=O)n2ccnc2)cc1C(C)C do in these assays?
SSB-PriA inh: -13.0

How did O=C(COC(=O)c1ccc(S(=O)(=O)NCc2ccco2)cc1)NC1CCCCCC1 do in these assays?
Autofluor counter: 9658; SSB-PriA inh: -18.6; BoNT F protease: -2.1; BoNT A protease: -0.8; Anthrax LF inh2: -14.8

How did CCN1C(=O)CSC1=Nc1nccs1 do in these assays?
SSB-PriA inh: -3.5

What do the screens show for `Nc1cc(Cl)ccc1N1CCCCC1`?
Autofluor counter: 4451; SSB-PriA inh: 4.9; BoNT F protease: -4.7; BoNT A protease: -0.5; Anthrax LF inh2: -2.4

What do the screens show for `CCn1c(=O)cc(OCC(=O)Nc2ccc(C)cn2)c2ccccc21`?
Autofluor counter: 19603*; SSB-PriA inh: -21.9; BoNT F protease: 1.7; BoNT A protease: 0.5; Anthrax LF inh2: 0.2

How did Cc1ccc(S(=O)(=O)NCCN=C(CN2CCOCC2)NS(=O)(=O)c2ccc(C)cc2)cc1 do in these assays?
Autofluor counter: 8760; SSB-PriA inh: -5.6; BoNT F protease: 0.1; BoNT A protease: 0.6; Anthrax LF inh2: -1.1

How did CC(C)n1c(=O)c2ccccc2n(Cc2nc(-c3cccc(C(F)(F)F)c3)no2)c1=O do in these assays?
SSB-PriA inh: -7.0

How did CC1CC(=O)c2cnc(Nc3ccccc3)nc2C1 (stereo not given) do in these assays?
Autofluor counter: 22489*; SSB-PriA inh: -18.7; BoNT F protease: 3.5; BoNT A protease: 2.7; Anthrax LF inh2: 0.2

What do the screens show for `CC(=O)Oc1ccc2oc3c(c2c1)C(=O)CCC3`?
Autofluor counter: 23365*; SSB-PriA inh: -6.2; BoNT F protease: -3.7; BoNT A protease: -1.6; Anthrax LF inh2: -1.2

How did O=S(=O)(c1ccc(NC(=S)N/N=C/c2c3ccccc3cc3ccccc23)cc1)N1CCOCC1 do in these assays?
Autofluor counter: 3214; BoNT F protease: 1.7; BoNT A protease: 32.6*; Anthrax LF inh2: 13.8

What do the screens show for `Cc1cc(C)cc(C(=O)Nc2ccc(-c3ccc4nnc(-c5ccccn5)n4n3)cc2)c1`?
SSB-PriA inh: 67.0*
